Reference: PubChem BioAssay (Tox21)
Results filed as inconclusive are left out. The source made the active and inactive calls. Unless noted, calls follow the shape of the dose curve; as a rule, active = well fitted curve in the direction sought with a large enough effect in the repeat runs; inconclusive = weak or mixed curves; inactive = no such curve, though single readings can be large; an effect the other way counts as inactive or inconclusive.

Key:
[1] = qHTS assay to identify small molecule antagonists of the thyroid receptor (TR) signaling pathway (AID 743065); also: series mostly up to about 70 µM; nearly all actives have a fitted effect of over 55% in size
How it was run: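 GH3.TRE-Luc rat pituitary cells carrying two TR response elements driving luciferase were plated for 4 h, given compound plus 1 nM T3 (final), and incubated 23.5 h at 37 C. ONE-Glo luminescence measured reporter inhibition; CellTiter-Fluor fluorescence tracked cytotoxicity.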

[2] = test system: thyroid hormone receptor (rat, GH3 cells); test: qHTS assay to identify small molecule agonists of the thyroid receptor (TR) signaling pathway (AID 743066; calls by dose curve)
[3] = target: Estrogen receptor (Homo sapiens) (UniProt P03372); test: qHTS assay to identify small molecule antagonists of the estrogen receptor alpha (ER-alpha) signaling pathway (AID 743069; active = well fitted curve in the direction sought with a large enough effect in the signal ratio in the repeat runs, not every such curve was filed as active; the % refers to the signal ratio)
How it was run: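 Screening used a UAS-driven beta-lactamase reporter integrated into HEK293 cells expressing ER-alpha, stimulated with 17beta-estradiol alongside test compounds over 18 hr at 37C; signal came from LiveBLAzer B/G FRET fluorescence.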

[4] = qHTS assay to identify small molecule antagonists of the estrogen receptor alpha (ER-alpha) signaling pathway - cell viability counter screen (AID 743074; calls by dose curve; also: nearly all actives have a fitted effect of over 45% in size)
[5] = target: Estrogen receptor (Homo sapiens) (UniProt P03372); test: qHTS assay to identify small molecule agonists of the estrogen receptor alpha (ER-alpha) signaling pathway (AID 743075; calls by dose curve)
[6] = target: Estrogen receptor (Homo sapiens) (UniProt P03372); test: qHTS assay to identify small molecule agonists of the estrogen receptor alpha (ER-alpha) signaling pathway using the BG1 cell line (AID 743079); also: nearly all actives have a fitted effect of over 20% in size
[7] = qHTS assay to identify small molecule antagonists of the estrogen receptor alpha (ER-alpha) signaling pathway using the BG1 cell line - cell viability counter screen (AID 743081);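 also: compound given together with 17beta-estradiol as the ER stimulus; series mostly up to about 70 µM; nearly all actives have a fitted effect of over 45% in size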
Aromatase (Homo sapiens) = Aromatase (Homo sapiens) (UniProt P11511); test: qHTS assay to identify aromatase inhibitors (AID 743083); also: series mostly up to about 70 µM; nearly all actives have a fitted effect of over 55% in size
[8] = qHTS assay to identify aromatase inhibitors - cell viability counter screen (AID 743084);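 also: cells stimulated with testosterone during compound exposure; nearly all actives have a fitted effect of over 55% in size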
[9] = target: Aryl hydrocarbon receptor (Homo sapiens) (UniProt P35869); test: qHTS assay to identify small molecule that activate the aryl hydrocarbon receptor (AhR) signaling pathway (AID 743085);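 also: HG2L7.5c1 human HepG2 liver cells with stably integrated DRE-driven firefly reporter; series mostly up to about 70 µM; nearly all actives have a fitted effect of over 15% in size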
How it was run: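 Luminescence (ONE-Glo) from a dioxin-responsive-element luciferase reporter in HG2L7.5c1 HepG2 cells after 24 hr compound exposure at 37C; viability measured by CellTiter-Fluor fluorescence beforehand.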

[10] = target: Peroxisome proliferator-activated receptor gamma (Homo sapiens) (UniProt P37231); test: qHTS assay to identify small molecule antagonists of the peroxisome proliferator-activated receptor gamma (PPARg) signaling pathway (AID 743191; calls by dose curve; also: series mostly up to about 63 µM; nearly all actives have a fitted effect of over 30% in size)
How it was run: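 GeneBLAzer PPARg UAS-bla HEK293H cells carrying a UAS-driven beta-lactamase reporter were plated at 3000 cells/well, preincubated 5 h at 37C, then given compound for 17 h at 37C; LiveBLAzer B/G FRET substrate was read after 1 h at room temperature.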

[11] = qHTS assay for small molecule agonists of the antioxidant response element (ARE) signaling pathway (AID 743202; active = well fitted activation curve with a large enough effect in the signal ratio in the repeat runs, not every such curve was filed as active; the % refers to the signal ratio)
How it was run: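 Steps: seed ARE-bla HepG2 cells (2,000/well); incubate 5 h at 37 C; add compounds by pin tool; incubate 16 h at 37 C; add FRET substrate; read fluorescence after 2 h at RT.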

[12] = qHTS assay for small molecule agonists of the antioxidant response element (ARE) signaling pathway - cell viability counter screen (AID 743203; calls by dose curve; also: nearly all actives have a fitted effect of over 55% in size)
How it was run: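 Viability counter screen: CellTiter-Glo luminescence, read after 30 min at room temperature, in ARE-bla HepG2 wells. Compound exposure lasted 16 h at 37C/5% CO2, following a 5 h pre-incubation of the cells after plating.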

[13] = qHTS assay for small molecule activators of the heat shock response signaling pathway - cell viability counter screen (AID 743209); also: nearly all actives have a fitted effect of over 50% in size
How it was run: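 Cytotoxicity counter screen run in the same wells as the heat-shock bla reporter assay: HeLa HSE-bla cells, 5 h compound exposure at 37 C, viability read by CellTiter-Glo luminescence.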

[14] = qHTS assay for small molecule activators of the heat shock response signaling pathway (AID 743210; active = well fitted activation curve with a large enough effect in the signal ratio in the repeat runs, with a control signal flat, not every such curve was filed as active; the % refers to the signal ratio;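 also: HeLa cells with beta-lactamase reporter driven by heat shock elements; series mostly up to about 63 µM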)
How it was run: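 Activation of heat shock element-controlled beta-lactamase expression is measured in HeLa cells by LiveBLAzer FRET fluorescence, with compound exposure lasting 5 h at 37 C and substrate loading 2.5 h at room temperature.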

[15] = qHTS assay to identify small molecule agonists of the peroxisome proliferator-activated receptor delta (PPARd) signaling pathway - cell viability counter screen (AID 743211); also: nearly all actives have a fitted effect of over 55% in size
How it was run: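 Viability was measured as CellTiter-Glo luminescence (30 min, room temperature) in the same wells as the beta-lactamase readout. GeneBLAzer PPARd UAS-bla HEK293H cells received compound after 5 h plating and were incubated 17 h at 37 C.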

[16] = qHTS assay to identify small molecule that activate the aryl hydrocarbon receptor (AhR) signaling pathway - cell viability counter screen (AID 743086);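 also: HepG2 liver cells carrying the AhR DRE luciferase reporter; series mostly up to about 70 µM; nearly all actives have a fitted effect of over 45% in size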
How it was run: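 HepG2-AhR-luc (HG2L7.5c1) cells, 4000/well, were preincubated 5 h at 37C, exposed to compound in qHTS format for 24 hr at 37C, then given CellTiter-Fluor for 30 min; viability was read as fluorescence in the reporter wells.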

[17] = qHTS assay to identify small molecule antagonists of the peroxisome proliferator-activated receptor gamma (PPARg) signaling pathway - cell viability counter screen (AID 743194); also: nearly all actives have a fitted effect of over 55% in size
How it was run: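 PPARg-UAS-bla HEK293H cells were plated, rested 5 h at 37 C, then treated with compounds plus rosiglitazone (50 nM final) for 17 h at 37 C; viability was then read by CellTiter-Glo luminescence after 30 min at room temperature.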

[18] = qHTS assay to identify small molecule antagonists of the estrogen receptor alpha (ER-alpha) signaling pathway using the BG1 cell line (AID 743080; calls by dose curve;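 also: BG1 cells stimulated with 17beta-estradiol alongside compound; series mostly up to about 70 µM; nearly all actives have a fitted effect of over 25% in size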)
How it was run: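 BG1-Luc-4E2 cells (endogenous full-length ER-alpha, 4xERE luciferase) hormone-starved 5 days in charcoal-stripped FBS, plated 4,000/well for 24 h, then compound plus 17beta-estradiol for 21.5 h at 37 C; ONE-Glo luminescence read.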

[19] = target: Peroxisome proliferator-activated receptor gamma (Homo sapiens) (UniProt P37231); test: qHTS assay to identify small molecule agonists of the peroxisome proliferator-activated receptor gamma (PPARg) signaling pathway (AID 743094; active = well fitted activation curve with a large enough effect in the signal ratio in the repeat runs, not every such curve was filed as active; the % refers to the signal ratio)
How it was run: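 Agonist activity was taken from a beta-lactamase reporter (FRET substrate, 1 h at room temperature) in HEK293H cells carrying a PPARg UAS-bla construct. Compounds in DMSO were incubated 17 h at 37C after a 5 h cell pre-incubation.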

Measured: Potency

Aryl hydrocarbon receptor (Homo sapiens), sequence (P35869 whole entry, looked up): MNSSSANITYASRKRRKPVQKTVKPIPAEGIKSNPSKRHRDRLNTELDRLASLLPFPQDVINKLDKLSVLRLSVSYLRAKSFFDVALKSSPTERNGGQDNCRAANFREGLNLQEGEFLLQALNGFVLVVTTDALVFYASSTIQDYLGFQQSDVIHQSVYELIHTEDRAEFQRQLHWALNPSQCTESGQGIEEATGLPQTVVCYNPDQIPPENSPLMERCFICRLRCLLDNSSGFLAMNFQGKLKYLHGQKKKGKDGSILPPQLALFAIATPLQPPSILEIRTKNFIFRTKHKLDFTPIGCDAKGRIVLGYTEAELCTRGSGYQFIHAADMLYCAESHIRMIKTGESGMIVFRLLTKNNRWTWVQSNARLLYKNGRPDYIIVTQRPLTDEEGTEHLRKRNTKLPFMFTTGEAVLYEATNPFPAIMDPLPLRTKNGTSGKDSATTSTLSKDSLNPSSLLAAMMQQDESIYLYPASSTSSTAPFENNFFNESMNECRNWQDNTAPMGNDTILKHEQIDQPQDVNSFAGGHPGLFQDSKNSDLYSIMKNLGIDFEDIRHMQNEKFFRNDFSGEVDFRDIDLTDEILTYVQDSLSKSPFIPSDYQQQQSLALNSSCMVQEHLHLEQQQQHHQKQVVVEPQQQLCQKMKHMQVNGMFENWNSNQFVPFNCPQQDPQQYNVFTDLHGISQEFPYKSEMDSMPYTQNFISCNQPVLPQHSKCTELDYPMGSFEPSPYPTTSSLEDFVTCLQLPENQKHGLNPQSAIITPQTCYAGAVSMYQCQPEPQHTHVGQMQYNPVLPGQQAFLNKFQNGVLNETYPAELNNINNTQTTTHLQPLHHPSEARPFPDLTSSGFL
Aromatase (Homo sapiens), sequence (P11511 whole entry, looked up): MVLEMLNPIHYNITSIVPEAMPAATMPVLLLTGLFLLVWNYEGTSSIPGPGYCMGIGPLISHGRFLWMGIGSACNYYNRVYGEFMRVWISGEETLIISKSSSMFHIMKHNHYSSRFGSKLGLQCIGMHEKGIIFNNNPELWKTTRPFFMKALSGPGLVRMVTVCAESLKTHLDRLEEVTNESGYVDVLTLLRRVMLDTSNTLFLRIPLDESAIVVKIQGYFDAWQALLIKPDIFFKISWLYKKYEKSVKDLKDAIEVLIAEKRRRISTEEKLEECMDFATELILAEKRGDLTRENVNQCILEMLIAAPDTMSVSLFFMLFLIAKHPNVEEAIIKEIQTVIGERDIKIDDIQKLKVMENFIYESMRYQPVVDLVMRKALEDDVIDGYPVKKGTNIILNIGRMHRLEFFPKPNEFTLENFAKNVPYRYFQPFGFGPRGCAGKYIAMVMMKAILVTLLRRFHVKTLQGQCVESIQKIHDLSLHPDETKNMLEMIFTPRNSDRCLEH
Estrogen receptor (Homo sapiens), sequence (P03372 whole entry, looked up): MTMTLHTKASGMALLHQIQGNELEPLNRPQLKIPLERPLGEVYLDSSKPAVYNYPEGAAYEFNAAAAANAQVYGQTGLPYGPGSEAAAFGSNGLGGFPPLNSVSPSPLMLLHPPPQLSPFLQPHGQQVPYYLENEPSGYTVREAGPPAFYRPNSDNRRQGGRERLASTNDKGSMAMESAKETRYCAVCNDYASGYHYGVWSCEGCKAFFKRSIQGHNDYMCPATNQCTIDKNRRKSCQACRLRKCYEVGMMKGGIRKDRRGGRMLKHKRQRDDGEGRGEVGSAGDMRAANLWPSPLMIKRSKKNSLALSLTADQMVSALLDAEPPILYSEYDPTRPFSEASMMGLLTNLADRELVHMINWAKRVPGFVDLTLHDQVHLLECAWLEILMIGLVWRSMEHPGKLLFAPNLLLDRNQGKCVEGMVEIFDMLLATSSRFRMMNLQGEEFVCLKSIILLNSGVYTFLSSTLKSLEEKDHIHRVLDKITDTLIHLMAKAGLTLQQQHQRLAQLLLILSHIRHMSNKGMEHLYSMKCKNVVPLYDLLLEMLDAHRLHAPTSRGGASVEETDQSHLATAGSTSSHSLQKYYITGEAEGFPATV
Peroxisome proliferator-activated receptor gamma (Homo sapiens), sequence (P37231 whole entry, looked up): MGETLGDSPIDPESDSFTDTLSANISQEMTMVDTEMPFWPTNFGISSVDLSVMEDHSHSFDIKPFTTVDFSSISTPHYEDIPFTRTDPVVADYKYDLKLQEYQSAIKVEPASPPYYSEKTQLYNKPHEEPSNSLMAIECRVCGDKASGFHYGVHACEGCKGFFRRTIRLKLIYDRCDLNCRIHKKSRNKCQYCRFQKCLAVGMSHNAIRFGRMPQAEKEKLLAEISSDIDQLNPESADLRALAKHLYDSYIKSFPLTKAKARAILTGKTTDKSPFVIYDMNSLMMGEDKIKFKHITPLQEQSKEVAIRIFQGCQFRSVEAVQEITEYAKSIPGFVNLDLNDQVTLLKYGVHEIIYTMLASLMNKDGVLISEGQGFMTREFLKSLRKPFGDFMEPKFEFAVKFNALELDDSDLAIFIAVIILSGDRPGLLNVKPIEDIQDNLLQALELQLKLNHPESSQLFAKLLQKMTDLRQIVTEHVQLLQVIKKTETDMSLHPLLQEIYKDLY

O=C(O)Cc1c(Cl)ccc(Cl)c1Cl
not listed: [16] | [17] | [18] | [19]
inactive: all other assays above

CC(C)(Sc1cc(C(C)(C)C)c(O)c(C(C)(C)C)c1)Sc1cc(C(C)(C)C)c(O)c(C(C)(C)C)c1
not listed: [3] | [5] | [6] | [15] | [18] | [19]
inactive: all other assays above

COCc1nnc(-c2ccc[n+]([O-])c2)n1-c1c(Cl)c(Cl)cc2[nH]c(=O)c(=O)[nH]c12
not listed: [6] | [17]
inactive: all other assays above

C=C(C)C(=O)OCCCC
not listed: [3] | [5] | [6] | [15] | [17] | [18]
inactive: all other assays above

CC1(C)C(=O)C(C)(C)C1=O
not listed: [3] | [5] | [6] | [10] | [18] | [19]
inactive: all other assays above

O=C(O)/C=C(\CC(=O)O)C(=O)O
not listed: [6] | [10] | [17]
inactive: all other assays above

O=C[C@@H](O)[C@H](O)[C@H](O)CO
not listed: [3] | [5] | [6] | [10] | [15] | [18]
inactive: all other assays above

CC[N+](C)(CC)CC
not listed: [3] | [5] | [6] | [10] | [12] | [15] | [18]
inactive: all other assays above

CC(=O)c1c(C)cc(C(C)(C)C)cc1C
not listed: [3] | [5] | [6] | [11] | [18]
inactive: all other assays above

Nc1nc(Cl)cc(Cl)n1
not listed: [4] | [9] | [10] | [11] | [13] | [14] | [18]
inactive: all other assays above

CC(C)(C)c1ccc(N)cc1
not listed: [6] | [12] | [13] | [14] | [17]
inactive: all other assays above

COc1cc(NS(=O)(=O)c2ccc(N)cc2)ncn1
not listed: [3] | [5] | [6] | [10] | [13] | [14] | [18]
inactive: all other assays above

CCC(C)SSC(C)CC (centres undefined)
not listed: [3] | [10] | [11]
inactive: all other assays above

CC(C)CC(O)Cc1ccccc1 (centres undefined)
not listed: [6] | [8] | [16]
inactive: all other assays above

C=CCN1CCc2nc(N)sc2CC1
not listed: [3] | [5] | [6] | [12] | [15] | [18]
inactive: all other assays above
